# PubChem BioAssay
# A number with no mark means an inactive call. No rule for the calls is given here.
# Target: Pantothenate synthetase (Mycobacterium tuberculosis (strain ATCC 25618 / H37Rv)) (UniProt P9WIL5)
# Assay: Recombinant Mtb pantothenate synthetase (PanC) inhibitors, coupled enzyme, confirmatory (AID 375);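 also: 0% = full reaction with vehicle and 100% = no enzyme background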
# Conditions: coupled enzyme assay; at 10 µM, hits give high values
# Sequence of Pantothenate synthetase (Mycobacterium tuberculosis (strain ATCC 25618 / H37Rv)) (P9WIL5 whole entry, looked up): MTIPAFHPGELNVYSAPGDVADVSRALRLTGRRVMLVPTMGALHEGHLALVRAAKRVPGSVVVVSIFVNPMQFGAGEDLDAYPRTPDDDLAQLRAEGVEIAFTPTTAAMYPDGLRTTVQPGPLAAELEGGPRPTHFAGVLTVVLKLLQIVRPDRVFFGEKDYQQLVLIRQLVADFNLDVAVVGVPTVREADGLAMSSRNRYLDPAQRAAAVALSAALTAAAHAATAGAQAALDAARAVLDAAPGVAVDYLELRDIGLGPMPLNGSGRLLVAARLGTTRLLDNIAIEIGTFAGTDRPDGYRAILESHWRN
row,SMILES,inhibition [%]
1,CCC1(C)Cc2c(C#N)c(N)n(-c3ccccc3)c(=O)c2CO1 (stereo unspecified),0
2,CC(=O)c1c(C)[nH]c(C(=O)NC2=NCCS2)c1C,0
3,O=C(CSc1nc2ccccc2s1)N1CCOCC1,0
4,Cc1ccc(C(C(=O)NC2CCCCC2)N2CCOCC2)cc1 (stereo unspecified),0
5,Cc1sc2ncnc(OCC(=O)N3CCN(S(=O)(=O)c4ccc(Cl)cc4)CC3)c2c1C,0
6,COc1cccc2sc(NC(=O)c3ccc(S(=O)(=O)N4CCOCC4)cc3)nc12,1
7,CCCn1c(SCC(=O)NCc2ccco2)nc2c1c(=O)n(C)c(=O)n2C,11
8,CC(=O)[C@H]1CC[C@H]2[C@@H]3CCC4=CC(=O)CC[C@]4(C)[C@H]3[C@H](O)C[C@]12C,0
9,c1ccn2c(SCc3ccc4c(c3)OCCO4)nnc2c1,1
10,O=C(Nc1ccc2c(c1)OCCO2)C1CCCN1S(=O)(=O)c1cccc2cccnc12 (stereo unspecified),0
11,CCOC(=O)C(NC(=O)Nc1ccccc1)(OCC)C(F)(F)F (stereo unspecified),0
12,CCCCn1c(CN2CCN(c3ccc(F)cc3)CC2)nc2c1c(=O)n(C)c(=O)n2C,2
13,O=C(Nc1ccccc1N1CCN(c2ccc(F)cc2)CC1)c1ccccc1,0
14,Cc1ccc(S(=O)(=O)NCCOC(=O)Nc2sc(=S)n(C)c2C)cc1,0
15,COCCn1c(=N)c(C(=O)NCCc2ccccc2)cc2c(=O)n3cccc(C)c3nc21,3
16,CCOC(=O)NC1(NCc2ccccc2)Oc2ccccc2O1,0
